Measured values: PubChem BioAssay
The source made the active and inactive calls. The rule behind the calls is not given here.

These compounds were tested against Pantothenate synthetase (Mycobacterium tuberculosis (strain ATCC 25618 / H37Rv)) (UniProt P9WIL5) (assay: Recombinant Mtb pantothenate synthetase (PanC) inhibitors, coupled enzyme, confirmatory (AID 375;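 note: 0% = full reaction with vehicle and 100% = no enzyme background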)). Details: coupled enzyme assay; at 10 µM, hits give high values.
Chain of Pantothenate synthetase (Mycobacterium tuberculosis (strain ATCC 25618 / H37Rv)) (P9WIL5 whole entry, looked up): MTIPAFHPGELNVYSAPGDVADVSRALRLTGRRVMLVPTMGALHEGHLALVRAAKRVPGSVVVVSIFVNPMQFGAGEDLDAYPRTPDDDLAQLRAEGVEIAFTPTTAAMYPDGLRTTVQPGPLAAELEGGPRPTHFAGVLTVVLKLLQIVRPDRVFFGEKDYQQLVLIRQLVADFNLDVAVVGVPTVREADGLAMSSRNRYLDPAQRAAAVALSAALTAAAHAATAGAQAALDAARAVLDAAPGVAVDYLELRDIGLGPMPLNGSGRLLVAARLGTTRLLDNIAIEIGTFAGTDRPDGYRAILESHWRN

SMILES | inhibition
COc1ccc(CNS(=O)(=O)c2ccc3oc(C(=O)O)c(C)c3c2)cc1 | 0% (inactive)
Cc1cc(C)c2c(n1)nn1c(N3CCN(c4ccccc4C)CC3)cc(C)nc21 | 4% (inactive)
Cc1ccc(C)c(/C(O)=C2\C(=O)C(=O)N(CCCN3CCOCC3)C2c2cccnc2)c1 (stereo not given) | 2% (inactive)
COc1ccc(/C=N/n2cc(-c3ccc(OC)cc3)nc2N)cc1 | 0% (inactive)
C[C@@H]1C[C@H]2[C@@H]3C[C@H](F)C4=CC(=O)C=C[C@]4(C)[C@@]3(F)[C@@H](O)C[C@]2(C)[C@@]1(O)C(=O)COC(=O)C(C)(C)C | 0% (inactive)
CCOc1ccc(N(C(C)C(=O)NC2CCCCCC2)S(C)(=O)=O)cc1 (stereo not given) | 1% (inactive)
COc1ccc(S(=O)(=O)N2CCC(C(=O)Nc3c(F)cccc3F)CC2)cc1 | 2% (inactive)
O=c1[nH]c2ccccc2nc1NCCN1CCOCC1 | 1% (inactive)
O=C(Nc1ccc(S(=O)(=O)Nc2ccc(Cl)cc2)cc1)C1CCCO1 (stereo not given) | 4% (inactive)
c1ccc(N=P(c2nc3ccccc3o2)(N2CCOCC2)N2CCOCC2)cc1 | 0% (inactive)
COc1ccc(-c2nnc(SCC(=O)Nc3sc4c(c3C#N)CCC4)n2CC2CCCO2)cc1 (stereo not given) | 0% (inactive)
CC(CN1CCCCC1)OC(=O)c1ccc(Cl)cc1Cl (stereo not given) | 0% (inactive)
COC(=O)C(F)(F)Sc1c(C)[nH]c2ccccc12 | 3% (inactive)
COc1ccc(OCC(=O)N2CCN(C(=O)COc3ccc(Br)cc3)CC2)cc1 | 0% (inactive)
O=C(CSc1ccccc1C(=O)NCCCN1CCCC1=O)NCc1ccco1 | 5% (inactive)
COc1ccc(C)cc1-n1nnnc1SC/C(O)=C(\C#N)c1nc2ccccc2[nH]1 | 4% (inactive)
CCCCOCCCNC(=O)c1ccccc1OCC | 2% (inactive)
CCCCCC(=O)O[C@]1(C(C)=O)CC[C@H]2[C@@H]3CCC4=CC(=O)CC[C@]4(C)[C@H]3CC[C@@]21C | 0% (inactive)
COc1ccc2cc([C@H](C)C(=O)O)ccc2c1 | 0% (inactive)
Cc1ccc(S(=O)(=O)N2CCCN(S(=O)(=O)C3CCS(=O)(=O)C3)CC2)cc1 (stereo not given) | 2% (inactive)

SMILES | inhibition
CCCCCn1c(CN2CCN(C(=O)OCC)CC2)nc2c1c(=O)[nH]c(=O)n2C | 3% (inactive)
Cn1c(=O)c2[nH]cnc2n(C)c1=O | 1% (inactive)
CCOC(=O)CSc1nnc(CNC(=O)c2ccc(OC)c(OC)c2)n1C | 0% (inactive)
COc1ccccc1N1CC(C(=O)Nc2cccc(C(=O)O)c2)CC1=O (stereo not given) | 0% (inactive)
COc1cc(S(=O)(=O)N2CCC(N3CCCCC3)CC2)ccc1-n1cnnn1 | 3% (inactive)
CCc1nc(SCC(=O)NCc2ccco2)c2c3c(sc2n1)CCCC3 | 4% (inactive)
COc1ccc(-c2cc(C(F)(F)F)nc(N3CCN(c4ccc(F)cc4)CC3)n2)cc1OC | 0% (inactive)
Cn1c(=O)c(C(=S)NC(=O)C2CC2)c(N)n(Cc2ccccc2)c1=O | 3% (inactive)
O=C(CN1CCOCC1)N1CCN(C(=O)CN2CCOCC2)CC1 | 6% (inactive)
Cc1[nH]n(C(N)=S)c(=O)c1C(c1ccccc1)C(C#N)C#N (stereo not given) | 0% (inactive)
CCOc1ccc(S(=O)(=O)N(C)C)cc1-c1nc2c(C(C)(C)C)nn(C)c2c(=O)[nH]1 | 0% (inactive)
NC(N)=NS(=O)(=O)c1ccc(N)cc1 | 0% (inactive)
Nc1ncnc2nc(Sc3ccc(Cl)cc3)[nH]c12 | 0% (inactive)
CC(C)CCNC(=O)[C@H](CC(C)C)NC(=O)[C@H]1O[C@@H]1C(=O)O | 0% (inactive)
CS(=O)(=O)N(CC(=O)NCc1ccccn1)c1ccc2c(c1)OCCO2 | 0% (inactive)
COC(=O)Nc1nc2c(C)cccc2s1 | 0% (inactive)
COc1ccc(CC(=O)Nc2c3c(nn2-c2cccc(Cl)c2)CS(=O)C3)cc1 (stereo not given) | 7% (inactive)
CO/C([O-])=N/c1c[n+](-c2ccc(C)cc2)no1 | 0% (inactive)
O=C1NC2c3ccccc3C(=O)N2c2c1cnn2-c1ccccc1 (stereo not given) | 1% (inactive)
O=C(NC1CCCCC1)N(Cc1ccc(F)cc1)Cc1nc2ccccc2c(=O)[nH]1 | 9% (inactive)
